Pf growth 48h = Primary qHTS for delayed death inhibitors of the malarial parasite plastid, 48 hour incubation; P. falciparum luciferase growth in erythrocytes, 48 h; Potency, µM (top dose mostly 28.7 µM), for inactives: at the top dose activity change, negative = inhibition, most hits filed as inhibitors; hit rate 5.9% among 310,000; note: potency is the fitted concentration of half-maximal effect
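Growth was read as firefly luciferase luminescence after a 48 h, 37 C, 5% CO2 exposure of compounds to reporter-bearing P. falciparum cultures (0.1% parasitemia, 2% hematocrit final) in Albumax-supplemented RPMI 1640.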
HCV inhibitor = qHTS Assay for Inhibitors of Hepatitis C Virus (HCV); Huh7.5.1 HCVcc-Cre infection, luciferase reporter, 44 h; Potency, µM (titrated, usually from 41.8 µM), inactives show at the top dose activity change, negative = inhibition, actives largely listed as inhibitors; hit rate 3.4% among 340,000; note: potency is the fitted concentration of half-maximal effect
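Compounds are dispensed onto cells plated 4 h earlier at 1,000 per well, with HCVcc-Cre virus (about 0.5 moi) added next. Following 44 h of culture, luminescent signal is measured for 15 sec after 15 min with substrate at room temperature.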
HCMV inh = qHTS Assay for inhibitors of the human cytomegalovirus (HCMV); activity change, negative = inhibition, % at 57.5 µM; AID 1259415, 2018; HFF cells, HCMV-luciferase reporter, 72 h; active compounds read low; hit rate 4.5% among 410,000; in the data active = activity change below about -60%; inconclusive = no clear call, values can overlap the other calls; inactive = above about -39%
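HFF cells seeded 16 h at 37C, treated with compounds, infected with luciferase-reporter HCMV at MOI 1 PFU/cell; luciferase read at 72 h post infection, normalized to buffer-only and Salinomycin controls.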
Pf growth 96h = Primary qHTS for delayed death inhibitors of the malarial parasite plastid, 96 hour incubation; AID 504834, 2011; hit rate 6.9% among 320,000; P. falciparum luciferase reporter growth, 96 h; Potency, µM (doses to about 28.7 µM), inactives show at the highest dose activity change, negative = inhibition, most hits filed as inhibitors; note: potency is the fitted concentration of half-maximal effect
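Luminescence readout: decreased luciferase signal marks inhibited growth of reporter-expressing P. falciparum in infected red cells (2% hematocrit, 0.05% parasitemia final), exposed to compound two generations (96 h, 37 C, 5% CO2).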
* hit, by the source's call; u = inconclusive; x = no result shown; ! = not confirmed by another sample. This is a sample that favours compounds with a hit; in the whole collection about 13% have one here. Unless noted, calls come from the whole dose curve; as a rule, active = well fitted inhibition curve with a large enough effect; inconclusive = small, poorly fitted or top-dose-only effect, or another doubt; inactive = no such curve, though single readings can be large or run the other way. % is set by controls: 0 for no effect and ±100 for the full control effect.

SMILES	Pf growth 48h	HCV inhibitor	HCMV inh	Pf growth 96h
COc1ccc(C(=O)N/N=C2\CCc3ccccc32)cc1OC	-10.3%	-6.8%	50.3	-12.5%
c1coc(CN(Cc2cccs2)Cc2nnnn2C2CCCCC2)c1	u	-4.0%	u	-17.5%
COc1cc(/C=C/C(=O)O)cc(S(=O)(=O)Nc2cc(S(=O)(=O)N3CCCCC3)ccc2Cl)c1OC	x	x	0.6	x
CCOc1ccc(CNC(=O)C2CCN(c3nc4ccccc4nc3C(F)(F)F)CC2)cc1OC	x	x	-1.8	x
NC(=S)Nc1cccc2cc3ccccc3cc12	39.5%	u	-105.4*	45.7%
c1ccc(CNc2ncnc3ccccc23)cc1	u	u	-97.1*!	-8.5%
c1ccc2c(c1)-c1cccc3cccc-2c13	8.1%	u	-28.5	21.7%
OCC1CCN(Cc2cn(Cc3ccccc3)nc2-c2cc3ccccc3o2)CC1	u	-2.2%	-4.0	u
C=CCn1c(-c2ccccc2)c[nH]c1=S	82.3%	14.1%	98.8	u
CCOc1ccc(NC2=C(Cl)C(=O)N(Cc3ccccc3)C2=O)cc1	u	u	113.8	u
CC(=O)Nc1cc2c(s1)c1cnn(Cc3ccccc3F)c(=O)c1n2C	7.3%	x	x	2.4%
CCc1ccc2oc(C(=O)N3CCN(c4ccccc4OC)CC3)cc(=O)c2c1	-21.9%	-9.6%	6.3	4.7%
N#CCCn1nc(-c2ccccc2)cc1Nc1ccccc1NC(=O)c1cccs1	5.22µM*	u	-2.3	47.1%
COC(=O)c1ccccc1NC(=O)c1ccc2nc(Cc3ccccc3)oc2c1	x	x	-9.5	x
CCc1ccc(NC(=S)/N=C(\N)Nc2nc(C)c3cc(CC)ccc3n2)cc1	u	15.8µM*	-28.4	u
CCOC(=O)N1CCN(C(=O)c2cccc(N3C(=O)NC4CC3(C)Oc3ccc(Cl)cc34)c2)CC1 (configuration not stated)	u	-14.3%	-71.3*	u
CCc1ccc2c(c1)NC(c1ccc(C)cc1)=NC(c1cccs1)=N2	x	x	16.3	x
COC(=O)c1cc(Br)c(=O)n(CCN2CCCC2)c1	38.2%	0.6%	-89.9*	u
COc1ccc(N2C(=O)CC(NNc3nc4ccccc4s3)C2=O)cc1 (configuration not stated)	29.6%	16.2%	28.7	28.2%
Cc1cc(C)n(C(=O)CCC(=O)Nc2ccc(C)c(C)c2)n1	x	0.4%	-18.6	11.7µM*
NC(=O)C1Cc2ccccc2CN1C(=O)c1cc(C2CC2)nn1-c1ccccc1 (configuration not stated)	x	u	-76.9*	x
CCN(CC)CCOc1ccc2c(c1)C(=O)c1cc(OCCN(CC)CC)ccc1-2	4.26µM*	x	u	6.01µM*
Cc1ccc(C)c(S(=O)(=O)c2cn(C)c3cc(N4CCCCC4C)c(F)cc3c2=O)c1 (configuration not stated)	x	x	-14.8	x
COC(=O)C(NC(=O)c1ccco1)(Nc1nc(C2CC2)cs1)C(F)(F)F (configuration not stated)	u	-11.6%	-66.9*	u
O=C(NCCc1cccs1)c1ccc(Cn2c(SCc3ccc(F)cc3)nc3cccnc32)cc1	x	x	45.8	x
SMILES	Pf growth 48h	HCV inhibitor	HCMV inh	Pf growth 96h
Cn1nc([N+](=O)[O-])c(C(C#N)c2ccccn2)c(Cl)c1=O (configuration not stated)	u	u	-97.3*	-33.2%
Cc1ccc(S(=O)(=O)C(CNC(=O)COc2ccc(Cl)cc2)c2ccco2)cc1 (configuration not stated)	x	x	-11.1	x
COc1ccc(C(=O)Nc2ncc(C)s2)cc1S(=O)(=O)N1CCOCC1	-17.0%	0.7%	-28.4	-22.4%
CC(=O)Nc1cc(C(F)(F)F)ccc1OCCOc1ccccc1	x	10µM*	16.4	x
CCOc1ccc(NS(=O)(=O)c2ccc3c(c2)N(C(C)=O)CC3)cc1	16.5%	10.4%	-35.7	-4.1%
CCc1ccc(CNC(=O)CCCn2ccc3cc(S(=O)(=O)N4CCCC4)ccc32)cc1	x	x	-88.6*	x
CC(=O)c1cccc(NS(=O)(=O)c2cc3c(cc2C)n(C)c(=O)c(=O)n3C)c1	x	x	-12.3	x
COc1cc(C(=O)OCC(=O)N2c3ccccc3NC(=O)C2(C)C)ccc1OCC(C)C	u	6.31µM*	-11.9	u
COc1ccc(C)cc1NC(=O)C(NCC(O)c1ccccc1)c1ccccc1 (configuration not stated)	u	-4.8%	-35.0	10.4µM*
